# Results taken from PubChem BioAssay (NCI).
# This is part of a sample that, as a whole, favours compounds with a hit. Of some 83,000 tested, about 20% had one in any assay.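 Note: values are percent growth. 100 is the growth of untreated cells, values between 100 and 0 indicate rising inhibition; between -100 and 0 indicates cell death.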 Values without a mark were called inactive. Calls of active or inactive are those of the source. Rule for the calls: active = growth percent below 10; inactive = the rest.
# Key:
# Test in all cases: NCI-60 one-dose screen, 48 h (100 = growth as untreated, 0 = no growth, -100 = all killed)
# Conditions in all cases: 10 µM unless noted
# NCI-H23 lung = test system: NCI-H23 lung
# NCI-H226 lung = test system: NCI-H226 lung
# NCI-H322M lung = test system: NCI-H322M lung
# HOP-62 NSCLC = test system: HOP-62 NSCLC
# NCI-H460 lung = test system: NCI-H460 lung
# HOP-92 NSCLC = test system: HOP-92 NSCLC
# NCI-H522 lung = test system: NCI-H522 lung
# A549/ATCC NSCLC = test system: A549/ATCC NSCLC
# 786-0 renal = test system: 786-0 renal
# COLO 205 colon = test system: COLO 205 colon
# DU-145 prostate = test system: DU-145 prostate
# K-562 leukemia = test system: K-562 leukemia
# MALME-3M melanoma = test system: MALME-3M melanoma
# RXF 393 renal = test system: RXF 393 renal
# SF-268 CNS = test system: SF-268 CNS
# SF-295 CNS = test system: SF-295 CNS
# SF-539 CNS = test system: SF-539 CNS
# UACC-257 melanoma = test system: UACC-257 melanoma
# M14 melanoma = test system: M14 melanoma
# MDA-MB-231 breast = test system: MDA-MB-231 breast
Structure (SMILES),growth (NCI-H23 lung),growth (NCI-H226 lung) [%],growth (NCI-H322M lung) [%],growth (HOP-62 NSCLC) [%],growth (NCI-H460 lung),growth (HOP-92 NSCLC),growth (NCI-H522 lung),growth (A549/ATCC NSCLC) [%],growth (786-0 renal) [%],growth (COLO 205 colon) [%],growth (DU-145 prostate) [%],growth (K-562 leukemia),growth (MALME-3M melanoma),growth (RXF 393 renal) [%],growth (SF-268 CNS) [%],growth (SF-295 CNS) [%],growth (SF-539 CNS) [%],growth (UACC-257 melanoma),growth (M14 melanoma),growth (MDA-MB-231 breast)
CC(CC(CCC(=O)O)(c1ccccc1)c1ccccc1)N(C)C (configuration not stated),98.8%,95.3,95.9,96.6,107%,102%,105%,89.8,98.5,104,115,103%,109%,105,102,93,95.1,88.9%,95%,–
CC(C)(C)[Si](C)(C)OCC1OC(n2cnc3c(N)ncnc32)CC1OS(C)(=O)=O (configuration not stated),106%,101,109,104,105%,98.5%,99%,99.4,103,110,105,105%,–,102,97.9,110,108,94.7%,104%,102%
CCCOCc1cn[nH]n1,107%,104,102,99.8,111%,106%,99.3%,96,102,111,108,104%,–,109,103,101,98.8,94%,106%,110%
CC(=O)NC(O)C(Cl)Cl (configuration not stated),91.8%,102,98.4,95.6,106%,94.9%,94%,102,112,98.9,99.2,84.3%,96.7%,113,95,93.6,90.6,107%,110%,–
c1cc(CNCCNCc2ccncc2)ccn1,112%,103,97,103,116%,97.5%,108%,97.7,104,113,115,108%,–,107,104,104,105,93.7%,109%,104%
NNC(=O)CCCCl,97.7%,98.7,107,107,111%,137%,104%,100,108,118,108,105%,–,96.6,102,102,106,105%,100%,104%
CCCCNc1ccc(-c2ccc(NCCCC)cc2)cc1,65.5%,73.4,95.9,91.2,65.8%,97.7%,46.2%,61.6,58.9,111,83.1,46.7%,–,79.7,70,57.4,49.5,70.7%,–,84.1%
C/C(=N\N=C(/C)c1cccc([N+](=O)[O-])c1)c1cccc([N+](=O)[O-])c1,90.3%,111,96.1,74.3,86.4%,87.5%,57.3%,79.3,77.4,79.8,95.3,98.3%,85%,93.9,80.2,95.8,93.4,87.6%,-36.5% (active),–
COc1ccc(NNS(=O)(=O)O)cc1,98.3%,95,116,85.1,105%,80.3%,96%,95.3,103,104,111,99.5%,104%,95.1,106,92.5,95.1,–,92.5%,–
Cc1ccc(C(C)C)c(OCC(=O)O)c1,107%,105,107,101,107%,98%,111%,90.8,102,107,121,108%,–,114,97.5,101,103,88.3%,108%,107%
CC1CC2C3CCC4=CC(=O)CCC4(C)C3CCC2(C)C1(O)C(=O)CO (configuration not stated),115%,103,109,106,117%,100%,92.2%,88.6,112,117,130,98.4%,–,122,121,124,107,114%,111%,108%
C=C1C(=O)C2CCN1CC2,102%,101,99.5,101,104%,104%,-53.8% (active),97,96.2,102,103,57.3%,–,89.6,102,96.1,102,108%,92.3%,125%
Cc1nc(C)c(C(=O)O)cc1C(=O)O,101%,110,126,106,112%,103%,108%,116,112,131,–,99.6%,105%,117,116,118,95,111%,114%,108%
C(=C\c1ccncc1)/c1ccncc1,98.7%,96.4,90.8,101,107%,87.9%,5.51% (active),96.5,107,115,145,–,87.1%,–,146,107,104,108%,105%,110%
O=C1C=C(c2ccccc2)C(O)(c2ccccc2)C1 (configuration not stated),99.1%,101,106,101,110%,163%,94%,93.4,99.1,104,–,86.6%,108%,115,103,94.1,104,97.7%,95.5%,92.5%
C=CCOc1ccc(Cl)cc1Cl,111%,104,113,113,110%,77.3%,108%,109,104,109,–,5.12% (active),113%,132,104,98.2,96.8,115%,–,91.5%
CCOP(=O)(NC(c1ccccc1)c1ccccc1)OCC,108%,103,99,95.5,107%,89.7%,113%,106,102,100,–,114%,89.7%,113,104,102,115,97.8%,–,106%
CCOC(=O)/C(O)=C(\C=N\C(=S)Nc1ccc(Cl)c(Cl)c1)C(=O)OCC,87.3%,75.2,106,94.3,106%,95.5%,71.4%,101,115,92.9,–,92.7%,89.3%,97.9,104,105,73.9,98.6%,93.2%,94.3%

Structure (SMILES),growth (NCI-H23 lung),growth (NCI-H226 lung) [%],growth (NCI-H322M lung) [%],growth (HOP-62 NSCLC) [%],growth (NCI-H460 lung),growth (HOP-92 NSCLC),growth (NCI-H522 lung),growth (A549/ATCC NSCLC) [%],growth (786-0 renal) [%],growth (COLO 205 colon) [%],growth (DU-145 prostate) [%],growth (K-562 leukemia),growth (MALME-3M melanoma),growth (RXF 393 renal) [%],growth (SF-268 CNS) [%],growth (SF-295 CNS) [%],growth (SF-539 CNS) [%],growth (UACC-257 melanoma),growth (M14 melanoma),growth (MDA-MB-231 breast)
O=C(NCc1ccccc1)/C(=C/c1ccccc1)NC(=O)c1ccccc1,104%,98,104,104,103%,85.8%,90%,85.4,112,110,111,–,–,93.7,100,106,115,81.1%,101%,92.6%
CCOC(=O)C(COS(C)(=O)=O)(COS(C)(=O)=O)C(=O)OCC,99.5%,105,101,98.1,109%,86%,96%,105,108,107,–,101%,122%,112,99,111,112,105%,104%,109%
Cc1cccc(C)c1NC(=S)/N=C\c1c(O)[nH]c(=O)[nH]c1=O,104%,100,98.5,87.7,105%,102%,86.4%,79.4,101,103,111,–,–,108,98,97.9,112,81.8%,98.4%,96.6%
CC(=O)OCC1OC(n2cnc3c(=S)nc(N)[nH]c32)C(OC(C)=O)C1OC(C)=O (configuration not stated),88.3%,68.2,77.3,49.3,67.2%,28.4%,83.5%,105,66,120,53.1,–,84.4%,–,76.8,40,85.7,–,37.6%,63.5%
CC(=O)C1C(=O)C(=O)N(c2ccc(Cl)c(Cl)c2)C1=O (configuration not stated),90.3%,106,108,89.3,109%,116%,103%,113,102,103,–,108%,92.4%,110,99.8,96.7,99.5,109%,93.7%,101%
CCOc1ccc(NC(=S)N2CCC(CCCC3CCN(C(=S)Nc4ccc(OCC)cc4)CC3)CC2)cc1,75.8%,77.1,100,104,91.5%,59.2%,77.7%,83.3,–,110,95.9,61.5%,80.1%,110,83.1,84.6,106,83.1%,97.9%,92.4%
Cc1c(Cl)cccc1N=C=S,85%,101,95.4,88.5,101%,69.6%,86.8%,90.4,101,117,112,–,99%,91.9,107,93.9,90.2,92.7%,90.6%,130%
C/C(O)=C(/C=N/C(=S)Nc1ccccc1)C(=O)Nc1ccccc1C,103%,95.8,104,99.4,106%,92.6%,94.5%,97.3,102,110,–,100%,89.1%,104,97.9,105,101,91.2%,100%,99.7%
O=C(NCCc1ccccc1)/C(=C\c1ccc(Cl)cc1Cl)NC(=O)c1ccccc1,91.2%,101,101,98.7,97.1%,80.5%,90%,101,107,92.9,–,122%,79.4%,92.8,95,99.5,94.1,96.6%,96.4%,90.8%
OC(CCN1CCCCC1)(c1ccccc1)c1ccccc1,98.6%,104,97.6,110,116%,85.6%,98.4%,104,98.1,103,115,–,95.4%,91.7,104,111,117,100%,–,105%
COc1ccc(Br)c2c1C(=O)CC2,109%,100,159,116,110%,94.5%,43.1%,122,113,114,127,–,113%,–,91.3,111,106,119%,110%,106%
N#C/C(=C\c1ccc(C#N)cc1)C(=O)c1ccccc1,86.8%,95.5,97.4,103,116%,86.3%,91.4%,98.4,94.2,123,107,–,109%,–,104,107,96.8,97.7%,95.7%,104%
Cc1cc(Cl)cc(Cc2cc(Cl)cc(C)c2O)c1O,0.327% (active),92.3,18.1,56.8,6.76% (active),-33% (active),-7.46% (active),29,14.9,101,30.5,–,-7.41% (active),56.9,15,22.6,12.7,8.59% (active),14.2%,1.11% (active)
O=CNCCc1ccccc1,102%,98.9,106,90.8,111%,88.5%,104%,96.8,102,103,–,89.9%,130%,111,110,95.8,115,103%,102%,105%
CCOP(=O)(OCC)/C(=C\N1C(=O)CC(=O)NC1=S)C(=O)OC,97.9%,95.7,107,88,103%,107%,104%,99.7,108,99.5,–,103%,102%,103,101,102,109,101%,–,93.6%
NNC(=O)N/N=C1\C(=O)N(c2nccs2)C(=O)C(=O)C1c1nc2ccccc2s1 (configuration not stated),95.6%,89.1,105,81.3,101%,98.6%,83.1%,75.8,118,98.6,103,–,98.7%,106,96.3,109,106,68.9%,105%,90.4%
Cc1ccc[n+](CCC(N)=O)c1,95.3%,99.6,103,87.2,91.4%,91.5%,90.2%,93.7,94.4,107,103,–,79.3%,106,97.6,93.5,87.3,103%,109%,92.3%
